# Many of the other results were omitted from the sample, so the strongest signals are more common in it than they were.
# B1: rAAL-I144G (Agrocybe aegerita), Q6WY08 (protein)
# chain: MQGVNIYNISAGTSVDLAAPVTTGDIVTFFSSALNLNAGAGNPNNTTLNLFAENGAYLLHIAFRLQENVIIFNSRQPDGPWLVEQRVSDVANQFAGIDGKAMVTVFDHGDKYQVVINEKTVIQYTKQISGLTLSLSYNATEETSGFSTVVEAVTYTGLALEHHHHHH
# Key:
# Test in all cases: glycan array binding signal (z-score within array); higher = stronger binding
# Settings in all cases: glycan notation: IUPAC condensed, linker removed; mutation: I144G
# [1] = target: Fuc(a1-2)Gal(b1-3)GalNAc(b1-3)Gal(a1-4)Gal(b1-4)Glc
# In short: (§1)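 The Consortium for Functional Glycomics database supplied 3228 glycan arrays, of which those lacking an available protein sequence were dropped. The binding signal, a within-array Z-score, was averaged across arrays of the same protein sequence and across linkers. Negative scores can be read as non-binding.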
# [2] = target: Fuc(a1-2)Gal(b1-3)GlcNAc(b1-3)[Fuc(a1-2)Gal(b1-3)GlcNAc(b1-6)]GalNAc
# In short: as §1
# [3] = target: Fuc(a1-2)Gal(b1-4)[Fuc(a1-3)]GlcNAc(b1-3)[Neu5Ac(a2-6)Gal(b1-4)GlcNAc(b1-6)]Gal(b1-4)Glc
# In short: as §1
# [4] = target: Fuc(a1-2)[Gal(a1-3)]Gal(b1-4)GlcNAc(b1-6)GalNAc
# In short: as §1
# [5] = target: Fuc(a1-2)[GalNAc(a1-3)]Gal
# In short: as §1
# [6] = target: Fuc(a1-2)[GalNAc(a1-3)]Gal(b1-3)GlcNAc(b1-2)Man(a1-3)[Fuc(a1-2)[GalNAc(a1-3)]Gal(b1-3)GlcNAc(b1-2)Man(a1-6)]Man(b1-4)GlcNAc(b1-4)[Fuc(a1-6)]GlcNAc
# In short: as §1
# [7] = target: Gal(a1-3)Gal(b1-4)GlcNAc(b1-2)Man(a1-3)[Gal(a1-3)Gal(b1-4)GlcNAc(b1-2)Man(a1-6)]Man(b1-4)GlcNAc(b1-4)GlcNAc
# In short: as §1
# [8] = target: Gal(a1-4)Gal(b1-4)GlcNAc(b1-3)Gal(b1-4)Glc
# In short: as §1
# Gal(b1-3)Gal(b1-4)GlcNAc = target: Gal(b1-3)Gal(b1-4)GlcNAc
# In short: as §1
# [9] = target: Gal(b1-3)GalNAc(b1-4)[Neu5Ac(a2-3)]Gal(b1-4)Glc
# In short: as §1
# [10] = target: Gal(b1-4)GlcNAc(b1-3)Gal(b1-3)GalNAc
# In short: as §1
# Gal3S(b1-3)GalNAc = target: Gal3S(b1-3)GalNAc
# In short: as §1
# [11] = target: GlcA3S(b1-3)Gal(b1-4)GlcNAc(b1-2)Man
# In short: as §1
# [12] = target: GlcA3S(b1-3)Gal(b1-4)GlcNAc(b1-3)Gal(b1-4)Glc
# In short: as §1
# [13] = target: GlcNAc(b1-2)Man(a1-3)[GlcNAc(b1-4)][GlcNAc(b1-2)Man(a1-6)]Man(b1-4)GlcNAc(b1-4)[Fuc(a1-6)]GlcNAc
# In short: as §1
# [14] = target: GlcNAc(b1-3)Gal(b1-3)GalNAc
# In short: as §1
# GlcNAc(b1-6)GalNAc = target: GlcNAc(b1-6)GalNAc
# In short: as §1
# [15] = target: Neu5Ac(a2-3)Gal(b1-3)GalNAc
# In short: as §1
# [16] = target: Neu5Ac(a2-3)Gal(b1-3)GalNAc(b1-3)Gal(a1-4)Gal(b1-4)Glc
# In short: as §1
# [17] = target: Neu5Ac(a2-3)Gal(b1-3)GalNAc(b1-4)[Neu5Ac(a2-3)]Gal(b1-4)Glc
# In short: as §1
# [18] = target: Neu5Ac(a2-3)Gal(b1-3)GalNAc6S
# In short: as §1
# [19] = target: Neu5Ac(a2-3)Gal(b1-3)[GlcNAc(b1-6)]GalNAc
# In short: as §1
# [20] = target: Neu5Ac(a2-3)Gal(b1-4)GlcNAc(b1-2)Man(a1-3)[GlcNAc(b1-4)][Neu5Ac(a2-3)Gal(b1-4)GlcNAc(b1-2)Man(a1-6)]Man(b1-4)GlcNAc(b1-4)GlcNAc
# In short: as §1
# [21] = target: Neu5Ac(a2-3)Gal(b1-4)GlcNAc(b1-2)[Neu5Ac(a2-3)Gal(b1-4)GlcNAc(b1-6)]Man(a1-6)[Neu5Ac(a2-3)Gal(b1-4)GlcNAc(b1-2)Man(a1-3)][GlcNAc(b1-4)]Man(b1-4)GlcNAc(b1-4)GlcNAc
# In short: as §1
# [22] = target: Neu5Ac(a2-3)Gal(b1-4)GlcNAc(b1-3)Gal
# In short: as §1
# [23] = target: Neu5Ac(a2-6)Gal(b1-4)GlcNAc(b1-2)Man(a1-3)[Neu5Ac(a2-6)Gal(b1-4)GlcNAc(b1-2)Man(a1-6)]Man(b1-4)GlcNAc(b1-4)GlcNAc
# In short: as §1
# [24] = target: Neu5Ac(a2-6)Gal(b1-4)GlcNAc(b1-2)Man(a1-3)[Neu5Ac(a2-6)Gal(b1-4)GlcNAc(b1-2)Man(a1-6)]Man(b1-4)GlcNAc(b1-4)[Fuc(a1-6)]GlcNAc
# In short: as §1
# [25] = target: Neu5Ac(a2-6)Gal(b1-4)GlcNAc(b1-3)Gal(b1-4)GlcNAc
# In short: as §1
# [26] = target: Neu5Ac(a2-6)Gal(b1-4)GlcNAc(b1-3)Gal(b1-4)[Fuc(a1-3)]GlcNAc(b1-3)Gal(b1-4)[Fuc(a1-3)]GlcNAc
# In short: as §1
# [27] = target: Neu5Ac(a2-8)Neu5Ac(a2-3)Gal(b1-3)GalNAc(b1-4)[Neu5Ac(a2-3)]Gal(b1-4)Glc
# In short: as §1
# [28] = target: Neu5Ac9Ac(a2-3)Gal(b1-3)GlcNAc
# In short: as §1
# Neu5Gc(a2-6)GalNAc = target: Neu5Gc(a2-6)GalNAc
# In short: as §1
# [29] = target: Neu5Gc(a2-8)Neu5Ac(a2-3)Gal(b1-4)GlcNAc
# In short: as §1
# [30] = target: Neu5Gc(a2-8)Neu5Gc(a2-3)Gal(b1-4)GlcNAc
# In short: as §1
binder,measurement,setting,value
B1,glycan array binding signal (z-score),[1],-0.112
same,glycan array binding signal (z-score),[2],-0.208
same,glycan array binding signal (z-score),[3],-0.075
same,glycan array binding signal (z-score),[4],-0.088
same,glycan array binding signal (z-score),[5],-0.166
same,glycan array binding signal (z-score),[6],-0.134
same,glycan array binding signal (z-score),[7],2.88
same,glycan array binding signal (z-score),[8],-0.026
same,glycan array binding signal (z-score),Gal(b1-3)Gal(b1-4)GlcNAc,-0.134
same,glycan array binding signal (z-score),[9],-0.191
same,glycan array binding signal (z-score),[10],-0.191
same,glycan array binding signal (z-score),Gal3S(b1-3)GalNAc,17.3
same,glycan array binding signal (z-score),[11],11.8
same,glycan array binding signal (z-score),[12],9.46
same,glycan array binding signal (z-score),[13],-0.15
same,glycan array binding signal (z-score),[14],-0.103
same,glycan array binding signal (z-score),GlcNAc(b1-6)GalNAc,-0.16
same,glycan array binding signal (z-score),[15],1.67
same,glycan array binding signal (z-score),[16],1.35
same,glycan array binding signal (z-score),[17],1.33
same,glycan array binding signal (z-score),[18],4.09
same,glycan array binding signal (z-score),[19],1.74
same,glycan array binding signal (z-score),[20],1.63
same,glycan array binding signal (z-score),[21],-0.073
same,glycan array binding signal (z-score),[22],-0.059
same,glycan array binding signal (z-score),[23],-0.111
same,glycan array binding signal (z-score),[24],-0.049
same,glycan array binding signal (z-score),[25],-0.176
same,glycan array binding signal (z-score),[26],-0.095
same,glycan array binding signal (z-score),[27],1.99
same,glycan array binding signal (z-score),[28],-0.174
same,glycan array binding signal (z-score),Neu5Gc(a2-6)GalNAc,-0.086
same,glycan array binding signal (z-score),[29],-0.169
same,glycan array binding signal (z-score),[30],-0.122
